Here are results for one sequence from publication PMC7862700, “An all-to-all approach to the identification of sequence-specific readers for epigenetic DNA modifications on cytosine”.

Holding throughout (experiment): DAPPL (digital affinity profiling via proximity ligation, sequencing); 10 mM Tris-HCl pH 7.5, 50 mM NaCl, 1 mM DTT, 4% glycerol, room temperature, 30 min; GST-TFs on glutathione beads, 16-mer random dsDNA library, 0.1% formaldehyde crosslink after washing; high values mean tight binding
In assay [1] the target is T1, FEV (Homo sapiens, UniProt Q99581 1-238).
T1 sequence: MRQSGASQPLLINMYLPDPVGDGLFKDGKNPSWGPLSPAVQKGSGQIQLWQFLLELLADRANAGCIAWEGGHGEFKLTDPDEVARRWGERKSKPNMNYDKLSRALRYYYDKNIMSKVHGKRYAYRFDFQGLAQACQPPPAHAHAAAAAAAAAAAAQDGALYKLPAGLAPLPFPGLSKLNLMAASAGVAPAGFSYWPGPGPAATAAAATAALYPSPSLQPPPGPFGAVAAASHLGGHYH
To be noted: protein: recombinant; tags: N-terminal GST; dsDNA, one strand shown. The method, boiled down:
(§1)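 Binding signal is each hexamer's read frequency for a factor divided by its frequency in the tag-only sample. The factors were GST-fused human transcription factors from yeast, captured on glutathione beads, DNA-barcoded and pooled with that sample. Pools were incubated with 200 nmole of a random double-stranded 16-mer DNA library in Tris/NaCl/DTT/glycerol buffer at room temperature for 30 min, then washed, crosslinked with 0.1% formaldehyde, proximity-ligated with BsaI/T4 ligase (1 h, 37 °C), PCR-amplified and sequenced on an Illumina NextSeq500.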

Assay [2] concerns the target ETV5 (Homo sapiens, UniProt P41161 1-510). The note with it: protein: recombinant; tags: N-terminal GST; dsDNA, one strand shown. The procedure, abridged:
as §1

Assay [3] deals with HSF1 (Homo sapiens, UniProt Q00613 1-529). To be noted: protein: recombinant; tags: N-terminal GST; chain copies: 3; dsDNA, one strand shown. The procedure, abridged: as §1
Sequence of HSF1 (Q00613 whole entry): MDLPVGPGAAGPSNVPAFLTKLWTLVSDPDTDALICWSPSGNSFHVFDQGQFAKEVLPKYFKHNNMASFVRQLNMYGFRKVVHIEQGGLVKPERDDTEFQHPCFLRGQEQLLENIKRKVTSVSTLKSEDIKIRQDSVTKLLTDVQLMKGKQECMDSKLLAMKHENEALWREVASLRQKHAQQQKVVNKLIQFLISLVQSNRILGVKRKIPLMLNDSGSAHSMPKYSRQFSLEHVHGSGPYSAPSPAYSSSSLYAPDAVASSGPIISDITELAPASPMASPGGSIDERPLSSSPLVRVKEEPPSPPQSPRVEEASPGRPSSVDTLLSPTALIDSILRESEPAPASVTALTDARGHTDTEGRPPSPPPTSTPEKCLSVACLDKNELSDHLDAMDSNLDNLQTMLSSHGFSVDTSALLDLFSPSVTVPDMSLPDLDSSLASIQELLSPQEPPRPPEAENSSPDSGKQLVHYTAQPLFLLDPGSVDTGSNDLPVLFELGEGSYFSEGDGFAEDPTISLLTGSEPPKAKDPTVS
In assay [4] the target is T2, SPIC (Homo sapiens, UniProt Q8N5J4 1-248).
T2 sequence: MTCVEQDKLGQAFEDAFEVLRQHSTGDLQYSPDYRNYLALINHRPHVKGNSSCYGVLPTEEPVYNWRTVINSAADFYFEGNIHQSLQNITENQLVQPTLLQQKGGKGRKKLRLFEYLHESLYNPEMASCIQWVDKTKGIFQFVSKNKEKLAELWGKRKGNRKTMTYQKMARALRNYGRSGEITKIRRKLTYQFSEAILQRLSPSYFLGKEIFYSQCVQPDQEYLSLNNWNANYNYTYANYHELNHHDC
The note with it: protein: recombinant; tags: N-terminal GST; dsDNA, one strand shown. The method, boiled down: as §1

The target in assay [5] is ELF4 (Homo sapiens, UniProt Q99607 1-663). To be noted: protein: recombinant; tags: N-terminal GST; dsDNA, one strand shown. The method, boiled down: as §1
Sequence of ELF4 (Q99607 whole entry): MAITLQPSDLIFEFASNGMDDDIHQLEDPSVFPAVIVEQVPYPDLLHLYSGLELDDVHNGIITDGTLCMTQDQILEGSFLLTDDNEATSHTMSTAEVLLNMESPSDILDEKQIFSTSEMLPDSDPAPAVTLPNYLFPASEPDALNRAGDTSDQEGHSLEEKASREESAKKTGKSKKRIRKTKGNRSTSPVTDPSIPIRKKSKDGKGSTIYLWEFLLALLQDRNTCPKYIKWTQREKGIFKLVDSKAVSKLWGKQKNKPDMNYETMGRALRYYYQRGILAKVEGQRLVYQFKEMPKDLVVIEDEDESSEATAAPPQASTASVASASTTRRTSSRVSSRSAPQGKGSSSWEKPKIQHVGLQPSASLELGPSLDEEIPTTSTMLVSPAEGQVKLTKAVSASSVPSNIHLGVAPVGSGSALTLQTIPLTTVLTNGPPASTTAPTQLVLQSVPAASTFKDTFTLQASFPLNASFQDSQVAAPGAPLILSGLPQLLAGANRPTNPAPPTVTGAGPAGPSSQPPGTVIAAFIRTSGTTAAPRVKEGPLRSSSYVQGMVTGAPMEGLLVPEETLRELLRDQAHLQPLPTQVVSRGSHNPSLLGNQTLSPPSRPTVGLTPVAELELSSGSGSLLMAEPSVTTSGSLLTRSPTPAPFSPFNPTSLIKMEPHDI
Assay [6] has as its target T3, ELK4 (Homo sapiens, UniProt P28324-2 1-405).
T3 sequence: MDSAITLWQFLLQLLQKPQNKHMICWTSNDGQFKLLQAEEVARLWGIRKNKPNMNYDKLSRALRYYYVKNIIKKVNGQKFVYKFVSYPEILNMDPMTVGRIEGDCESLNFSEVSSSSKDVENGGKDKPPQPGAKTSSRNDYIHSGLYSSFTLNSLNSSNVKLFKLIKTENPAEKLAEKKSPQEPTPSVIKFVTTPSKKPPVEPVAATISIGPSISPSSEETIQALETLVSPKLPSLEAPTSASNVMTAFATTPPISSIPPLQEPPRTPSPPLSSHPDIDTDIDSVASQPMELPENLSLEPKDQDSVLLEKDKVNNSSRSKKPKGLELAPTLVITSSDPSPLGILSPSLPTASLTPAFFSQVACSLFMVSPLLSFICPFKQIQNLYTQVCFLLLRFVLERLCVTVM
To be noted: protein: recombinant; tags: N-terminal GST; dsDNA, one strand shown. The procedure, abridged: as §1

Assay [7] deals with T4, ETV2 (Homo sapiens, UniProt O00321 1-342).
T4 sequence: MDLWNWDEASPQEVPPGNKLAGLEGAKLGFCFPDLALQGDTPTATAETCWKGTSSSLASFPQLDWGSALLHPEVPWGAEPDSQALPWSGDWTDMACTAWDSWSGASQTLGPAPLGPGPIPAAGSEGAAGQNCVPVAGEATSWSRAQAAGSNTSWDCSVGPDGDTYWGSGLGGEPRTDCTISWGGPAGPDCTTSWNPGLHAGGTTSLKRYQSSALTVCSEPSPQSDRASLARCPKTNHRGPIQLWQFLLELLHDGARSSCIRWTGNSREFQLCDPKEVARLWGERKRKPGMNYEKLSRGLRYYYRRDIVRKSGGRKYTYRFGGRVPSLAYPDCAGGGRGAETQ
To be noted: protein: recombinant; tags: N-terminal GST; dsDNA, one strand shown. The method, boiled down: as §1

For assay [8], the target named is T5, ELF3 (Homo sapiens, UniProt P78545 1-371).
T5 sequence: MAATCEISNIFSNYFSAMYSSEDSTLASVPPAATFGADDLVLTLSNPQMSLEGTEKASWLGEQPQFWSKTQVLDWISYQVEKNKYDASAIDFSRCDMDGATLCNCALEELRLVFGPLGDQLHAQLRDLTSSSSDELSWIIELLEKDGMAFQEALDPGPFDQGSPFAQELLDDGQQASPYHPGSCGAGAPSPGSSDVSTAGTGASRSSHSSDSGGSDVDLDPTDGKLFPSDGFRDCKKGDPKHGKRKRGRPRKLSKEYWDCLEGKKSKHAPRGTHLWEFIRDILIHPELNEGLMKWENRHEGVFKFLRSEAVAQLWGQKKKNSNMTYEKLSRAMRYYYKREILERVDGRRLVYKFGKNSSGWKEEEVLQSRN
The note with it: protein: recombinant; tags: N-terminal GST; dsDNA, one strand shown. The method, boiled down: as §1

In assay [9] the target is CRX (Homo sapiens, UniProt O43186 1-299). The note with it: protein: recombinant; tags: N-terminal GST; dsDNA, one strand shown. The method, boiled down:
as §1

Assay [10] deals with ETV1 (Homo sapiens, UniProt P50549 1-477). The note with it: protein: recombinant; tags: N-terminal GST; dsDNA, one strand shown. The procedure, abridged:
as §1

In assay [11] the target is T6, ERF (Homo sapiens, UniProt P50548 1-548).
T6 sequence: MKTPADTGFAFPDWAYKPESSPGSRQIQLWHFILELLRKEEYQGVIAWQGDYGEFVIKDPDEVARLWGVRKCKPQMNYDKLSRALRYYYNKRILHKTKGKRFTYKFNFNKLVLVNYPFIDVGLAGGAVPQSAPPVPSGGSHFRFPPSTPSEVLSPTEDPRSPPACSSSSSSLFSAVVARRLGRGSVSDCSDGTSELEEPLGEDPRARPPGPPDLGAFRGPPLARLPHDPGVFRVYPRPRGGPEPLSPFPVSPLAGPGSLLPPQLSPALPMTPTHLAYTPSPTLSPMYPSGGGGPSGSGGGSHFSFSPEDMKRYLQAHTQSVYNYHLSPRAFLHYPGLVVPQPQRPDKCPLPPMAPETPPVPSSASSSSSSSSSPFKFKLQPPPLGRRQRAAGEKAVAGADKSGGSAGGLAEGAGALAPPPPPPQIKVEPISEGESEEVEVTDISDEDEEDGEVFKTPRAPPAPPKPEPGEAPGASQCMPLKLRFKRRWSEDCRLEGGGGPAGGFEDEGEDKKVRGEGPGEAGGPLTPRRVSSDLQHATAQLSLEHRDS
The note with it: protein: recombinant; tags: N-terminal GST; dsDNA, one strand shown. The method, boiled down:
as §1

Assay [12] has as its target T7, ETV3L (Homo sapiens, UniProt Q6ZN32 1-361).
T7 sequence: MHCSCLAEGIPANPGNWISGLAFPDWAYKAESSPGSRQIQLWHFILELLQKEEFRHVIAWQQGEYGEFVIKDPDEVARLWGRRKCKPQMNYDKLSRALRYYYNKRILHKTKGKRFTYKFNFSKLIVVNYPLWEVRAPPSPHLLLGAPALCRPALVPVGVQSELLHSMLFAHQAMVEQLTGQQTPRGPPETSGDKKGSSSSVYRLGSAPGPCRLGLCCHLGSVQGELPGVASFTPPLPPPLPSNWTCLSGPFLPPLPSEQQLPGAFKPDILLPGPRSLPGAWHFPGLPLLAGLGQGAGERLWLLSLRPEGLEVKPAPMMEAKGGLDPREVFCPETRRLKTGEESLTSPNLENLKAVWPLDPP
To be noted: protein: recombinant; tags: N-terminal GST; dsDNA, one strand shown. The procedure, abridged: as §1

The target of assay [13] is T8, ETS2 (Homo sapiens, UniProt P15036 1-469).
T8 sequence: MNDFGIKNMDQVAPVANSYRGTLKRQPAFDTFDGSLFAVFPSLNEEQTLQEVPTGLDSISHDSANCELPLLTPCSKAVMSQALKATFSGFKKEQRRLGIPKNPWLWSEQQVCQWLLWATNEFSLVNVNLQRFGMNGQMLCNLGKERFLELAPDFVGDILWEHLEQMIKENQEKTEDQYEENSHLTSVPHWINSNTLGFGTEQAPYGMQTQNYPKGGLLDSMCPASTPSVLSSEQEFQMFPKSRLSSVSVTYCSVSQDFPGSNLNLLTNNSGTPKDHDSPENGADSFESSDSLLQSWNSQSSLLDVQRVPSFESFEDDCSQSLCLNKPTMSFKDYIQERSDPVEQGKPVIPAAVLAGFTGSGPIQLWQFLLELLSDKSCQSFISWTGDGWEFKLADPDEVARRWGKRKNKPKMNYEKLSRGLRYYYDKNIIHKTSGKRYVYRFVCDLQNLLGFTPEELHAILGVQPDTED
The note with it: protein: recombinant; tags: N-terminal GST; dsDNA, one strand shown. The procedure, abridged:
as §1

The target in assay [14] is T9, SPDEF (Homo sapiens, UniProt O95238 1-335).
T9 sequence: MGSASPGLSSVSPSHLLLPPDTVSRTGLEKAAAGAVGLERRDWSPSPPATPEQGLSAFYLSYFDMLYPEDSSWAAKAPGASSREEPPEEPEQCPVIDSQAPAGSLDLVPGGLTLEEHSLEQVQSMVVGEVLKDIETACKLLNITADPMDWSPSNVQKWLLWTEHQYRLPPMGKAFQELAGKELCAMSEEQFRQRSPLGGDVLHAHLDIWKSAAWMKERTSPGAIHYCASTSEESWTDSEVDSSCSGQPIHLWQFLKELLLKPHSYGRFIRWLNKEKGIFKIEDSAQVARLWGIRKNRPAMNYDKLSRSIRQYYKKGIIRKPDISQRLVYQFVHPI
The note with it: protein: recombinant; tags: N-terminal GST; dsDNA, one strand shown. The procedure, abridged:
as §1

Assay [15] addresses T10, ETV7 (Homo sapiens, UniProt Q9Y603 1-341).
T10 sequence: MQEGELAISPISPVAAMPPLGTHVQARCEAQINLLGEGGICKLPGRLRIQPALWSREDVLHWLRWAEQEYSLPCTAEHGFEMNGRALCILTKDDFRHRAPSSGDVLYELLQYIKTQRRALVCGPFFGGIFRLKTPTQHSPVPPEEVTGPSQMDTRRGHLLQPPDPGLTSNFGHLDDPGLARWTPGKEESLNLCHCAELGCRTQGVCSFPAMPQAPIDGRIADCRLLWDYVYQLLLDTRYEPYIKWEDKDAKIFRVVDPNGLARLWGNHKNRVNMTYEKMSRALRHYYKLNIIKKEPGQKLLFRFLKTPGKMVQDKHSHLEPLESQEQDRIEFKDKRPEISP
To be noted: protein: recombinant; tags: N-terminal GST; dsDNA, one strand shown. The procedure, abridged:
as §1

Assay [16] addresses T11, ELF5 (Homo sapiens, UniProt Q9UKW6-2 1-255).
T11 sequence: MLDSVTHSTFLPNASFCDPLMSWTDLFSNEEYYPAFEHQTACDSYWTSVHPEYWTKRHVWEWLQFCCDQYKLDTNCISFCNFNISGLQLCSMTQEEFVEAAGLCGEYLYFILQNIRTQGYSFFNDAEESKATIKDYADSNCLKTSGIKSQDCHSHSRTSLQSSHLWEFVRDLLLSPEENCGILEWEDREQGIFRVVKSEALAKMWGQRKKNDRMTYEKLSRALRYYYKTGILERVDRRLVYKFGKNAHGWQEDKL
To be noted: protein: recombinant; tags: N-terminal GST; dsDNA, one strand shown. The procedure, abridged: as §1

Assay [17] deals with T12, ETV3 (Homo sapiens, UniProt P41162-2 1-143).
T12 sequence: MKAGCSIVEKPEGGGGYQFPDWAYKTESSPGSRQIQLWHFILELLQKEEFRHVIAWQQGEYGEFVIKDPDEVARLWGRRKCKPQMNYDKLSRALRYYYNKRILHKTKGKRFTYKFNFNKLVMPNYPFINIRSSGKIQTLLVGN
To be noted: protein: recombinant; tags: N-terminal GST; dsDNA, one strand shown. The method, boiled down: as §1

For assay [18], the target named is ETV6 (Homo sapiens, UniProt P41212 1-452). To be noted: protein: recombinant; tags: N-terminal GST; dsDNA, one strand shown. The procedure, abridged: as §1
Sequence of ETV6 (P41212 whole entry): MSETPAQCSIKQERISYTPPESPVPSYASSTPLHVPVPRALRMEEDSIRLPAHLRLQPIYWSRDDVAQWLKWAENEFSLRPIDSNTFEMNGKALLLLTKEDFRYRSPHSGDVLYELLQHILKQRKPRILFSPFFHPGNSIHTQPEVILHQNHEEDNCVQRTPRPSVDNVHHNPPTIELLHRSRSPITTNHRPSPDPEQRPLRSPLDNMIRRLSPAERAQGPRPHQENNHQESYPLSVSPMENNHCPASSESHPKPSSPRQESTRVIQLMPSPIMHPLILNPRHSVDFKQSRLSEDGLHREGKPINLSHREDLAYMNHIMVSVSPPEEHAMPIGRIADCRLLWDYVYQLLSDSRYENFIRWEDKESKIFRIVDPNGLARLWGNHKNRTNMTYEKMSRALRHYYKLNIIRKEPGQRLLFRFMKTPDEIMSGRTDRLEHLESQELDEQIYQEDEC

Sequence of ETV1 (P50549 whole entry): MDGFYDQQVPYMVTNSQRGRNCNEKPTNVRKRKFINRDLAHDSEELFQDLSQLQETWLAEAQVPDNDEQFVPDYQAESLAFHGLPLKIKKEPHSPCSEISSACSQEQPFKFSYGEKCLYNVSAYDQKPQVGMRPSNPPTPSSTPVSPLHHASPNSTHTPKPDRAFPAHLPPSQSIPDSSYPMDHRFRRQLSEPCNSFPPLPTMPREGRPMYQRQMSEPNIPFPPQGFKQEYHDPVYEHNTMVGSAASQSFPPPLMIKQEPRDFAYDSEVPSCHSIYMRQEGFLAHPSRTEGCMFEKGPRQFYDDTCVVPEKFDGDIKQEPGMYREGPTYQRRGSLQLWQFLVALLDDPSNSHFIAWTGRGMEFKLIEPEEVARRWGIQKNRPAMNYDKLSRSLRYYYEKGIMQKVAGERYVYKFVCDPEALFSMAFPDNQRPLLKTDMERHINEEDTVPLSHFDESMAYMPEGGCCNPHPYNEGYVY
Sequence of ETV5 (P41161 whole entry): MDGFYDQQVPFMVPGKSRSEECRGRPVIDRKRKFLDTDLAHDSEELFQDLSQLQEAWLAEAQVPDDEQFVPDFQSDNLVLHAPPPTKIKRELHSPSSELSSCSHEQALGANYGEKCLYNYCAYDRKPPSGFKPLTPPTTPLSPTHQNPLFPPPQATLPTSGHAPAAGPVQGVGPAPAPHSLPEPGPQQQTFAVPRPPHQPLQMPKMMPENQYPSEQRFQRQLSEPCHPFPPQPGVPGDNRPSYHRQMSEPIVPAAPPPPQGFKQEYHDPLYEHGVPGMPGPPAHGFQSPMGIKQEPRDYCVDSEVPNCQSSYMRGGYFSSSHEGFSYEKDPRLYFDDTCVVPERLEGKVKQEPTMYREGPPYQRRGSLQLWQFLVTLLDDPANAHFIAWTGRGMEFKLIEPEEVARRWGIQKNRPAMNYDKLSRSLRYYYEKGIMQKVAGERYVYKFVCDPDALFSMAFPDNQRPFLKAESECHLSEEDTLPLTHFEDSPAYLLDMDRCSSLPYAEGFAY
Sequence of CRX (O43186 whole entry): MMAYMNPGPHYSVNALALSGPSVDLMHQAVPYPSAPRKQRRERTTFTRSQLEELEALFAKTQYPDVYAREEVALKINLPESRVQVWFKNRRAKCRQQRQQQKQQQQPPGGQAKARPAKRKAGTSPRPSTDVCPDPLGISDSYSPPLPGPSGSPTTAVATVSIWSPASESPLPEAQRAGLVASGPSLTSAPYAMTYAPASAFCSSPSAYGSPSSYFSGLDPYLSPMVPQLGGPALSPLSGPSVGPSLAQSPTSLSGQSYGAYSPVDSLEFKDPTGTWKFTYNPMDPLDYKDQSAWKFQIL

On to CTAGAT, for which the binding signal in assay [1] was 1.13 fold enrichment (6-mer frequency, TF over GST control); in [2], 1.19 fold enrichment (6-mer frequency, TF over GST control); in assay [3], 2.7 fold enrichment (6-mer frequency, TF over GST control); in [4], 1.16 fold enrichment (6-mer frequency, TF over GST control); in assay [5] it was 1.16 fold enrichment (6-mer frequency, TF over GST control); in assay [6] it was 1.17 fold enrichment (6-mer frequency, TF over GST control). Moreover, the binding signal is 1.17 fold enrichment (6-mer frequency, TF over GST control) in [7]; 1.15 fold enrichment (6-mer frequency, TF over GST control) in assay [8]; 1.83 fold enrichment (6-mer frequency, TF over GST control) in assay [9]; 1.17 fold enrichment (6-mer frequency, TF over GST control) in assay [10]; 1.24 fold enrichment (6-mer frequency, TF over GST control) in assay [11]; 1.34 fold enrichment (6-mer frequency, TF over GST control) in assay [12]. Besides, the binding signal was 1.2 fold enrichment (6-mer frequency, TF over GST control) in [13]; 1.26 fold enrichment (6-mer frequency, TF over GST control) in [14]; 1.2 fold enrichment (6-mer frequency, TF over GST control) in assay [15]; 1.11 fold enrichment (6-mer frequency, TF over GST control) in [16]; 1.19 fold enrichment (6-mer frequency, TF over GST control) in assay [17]; 1.05 fold enrichment (6-mer frequency, TF over GST control) in [18].
